Compound in this test: Cc1cc(ccc1-c1ccccc1)C(=O)N1CCCN(CC1)C(=O)CCl [compound 10]
Nature of the test: probe-labelled cysteine peptide fold change vs DMSO (competition) (log2 fold change); higher = less target engagement (more negative = stronger competition). The following applies: THP-1, incubation time: 4 h.

About 21,000 targets were measured; listed, in parts, are those with the largest changes and a random draw of the rest.
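Also: competitive profiling in live THP-1 cells: cysteine peptides tagged with an iodoacetamide desthiobiotin (IA-DTB) probe, intensity after compound treatment relative to DMSO-treated cells.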

Sequence of UniProt Q8IZD6 (Q8IZD6 whole entry): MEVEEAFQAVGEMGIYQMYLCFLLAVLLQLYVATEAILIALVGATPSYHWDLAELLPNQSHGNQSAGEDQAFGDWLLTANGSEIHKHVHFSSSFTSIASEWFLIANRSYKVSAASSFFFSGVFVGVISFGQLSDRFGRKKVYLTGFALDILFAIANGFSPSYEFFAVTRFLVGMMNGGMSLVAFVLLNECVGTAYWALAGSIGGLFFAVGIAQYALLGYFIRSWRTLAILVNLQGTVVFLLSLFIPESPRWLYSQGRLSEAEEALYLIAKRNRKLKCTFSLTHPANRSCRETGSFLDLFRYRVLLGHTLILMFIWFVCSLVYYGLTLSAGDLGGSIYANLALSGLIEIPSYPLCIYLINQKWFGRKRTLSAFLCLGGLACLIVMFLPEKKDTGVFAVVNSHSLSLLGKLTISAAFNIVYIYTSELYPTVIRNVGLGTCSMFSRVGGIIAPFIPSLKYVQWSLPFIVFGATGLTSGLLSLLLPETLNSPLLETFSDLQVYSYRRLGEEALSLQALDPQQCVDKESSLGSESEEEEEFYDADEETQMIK
Sequence of UniProt Q12872 (Q12872 whole entry): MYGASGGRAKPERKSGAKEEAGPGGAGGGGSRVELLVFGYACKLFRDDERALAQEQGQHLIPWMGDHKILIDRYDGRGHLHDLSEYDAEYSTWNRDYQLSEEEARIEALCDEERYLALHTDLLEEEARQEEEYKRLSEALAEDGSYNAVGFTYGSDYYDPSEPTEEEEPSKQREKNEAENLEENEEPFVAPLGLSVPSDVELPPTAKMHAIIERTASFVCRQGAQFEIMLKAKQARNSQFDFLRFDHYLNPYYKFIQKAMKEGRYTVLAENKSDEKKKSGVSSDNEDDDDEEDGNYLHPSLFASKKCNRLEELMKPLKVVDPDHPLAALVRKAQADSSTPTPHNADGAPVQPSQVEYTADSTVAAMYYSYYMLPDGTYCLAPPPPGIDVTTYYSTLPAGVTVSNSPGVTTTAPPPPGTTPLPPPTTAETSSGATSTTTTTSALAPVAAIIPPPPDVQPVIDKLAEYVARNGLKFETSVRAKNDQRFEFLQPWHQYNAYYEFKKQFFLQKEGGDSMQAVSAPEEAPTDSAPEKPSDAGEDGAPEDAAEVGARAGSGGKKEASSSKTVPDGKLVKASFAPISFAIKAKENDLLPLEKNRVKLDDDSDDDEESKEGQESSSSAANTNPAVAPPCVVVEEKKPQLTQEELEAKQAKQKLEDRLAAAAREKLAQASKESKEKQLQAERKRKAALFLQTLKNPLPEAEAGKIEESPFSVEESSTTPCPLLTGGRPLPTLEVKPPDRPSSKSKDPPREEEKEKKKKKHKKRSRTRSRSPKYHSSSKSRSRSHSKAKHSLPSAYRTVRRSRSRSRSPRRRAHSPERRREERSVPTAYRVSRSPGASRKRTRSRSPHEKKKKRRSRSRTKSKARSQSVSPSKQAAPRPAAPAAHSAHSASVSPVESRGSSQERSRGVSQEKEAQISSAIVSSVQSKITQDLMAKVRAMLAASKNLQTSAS
Sequence of UniProt Q5VTR2 (Q5VTR2 whole entry, looked up): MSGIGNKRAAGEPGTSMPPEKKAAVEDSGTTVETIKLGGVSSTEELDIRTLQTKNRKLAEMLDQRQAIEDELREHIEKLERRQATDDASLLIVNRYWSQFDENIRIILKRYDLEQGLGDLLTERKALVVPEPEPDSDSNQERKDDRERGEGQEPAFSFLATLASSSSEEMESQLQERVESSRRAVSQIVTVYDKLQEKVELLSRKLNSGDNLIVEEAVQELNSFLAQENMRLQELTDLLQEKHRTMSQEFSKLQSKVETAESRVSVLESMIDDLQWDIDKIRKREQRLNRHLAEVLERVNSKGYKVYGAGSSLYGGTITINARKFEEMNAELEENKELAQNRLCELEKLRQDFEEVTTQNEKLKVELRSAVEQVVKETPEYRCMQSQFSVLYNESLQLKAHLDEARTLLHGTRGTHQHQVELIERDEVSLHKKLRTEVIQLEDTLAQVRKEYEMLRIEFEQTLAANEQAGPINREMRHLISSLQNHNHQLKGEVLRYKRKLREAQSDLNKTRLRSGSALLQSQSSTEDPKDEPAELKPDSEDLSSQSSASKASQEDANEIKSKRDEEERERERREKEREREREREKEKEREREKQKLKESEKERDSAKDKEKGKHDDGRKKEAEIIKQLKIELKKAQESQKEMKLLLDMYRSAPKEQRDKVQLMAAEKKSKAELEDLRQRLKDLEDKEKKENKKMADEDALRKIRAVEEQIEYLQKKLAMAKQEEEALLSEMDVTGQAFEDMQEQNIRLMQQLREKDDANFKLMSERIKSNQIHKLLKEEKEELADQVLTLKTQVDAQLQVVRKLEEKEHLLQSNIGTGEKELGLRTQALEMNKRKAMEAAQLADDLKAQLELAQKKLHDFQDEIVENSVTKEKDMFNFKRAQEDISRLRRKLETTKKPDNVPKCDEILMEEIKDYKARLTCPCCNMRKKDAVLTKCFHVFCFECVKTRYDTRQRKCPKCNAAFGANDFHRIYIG
Sequence of UniProt Q6GMV2 (Q6GMV2 whole entry, looked up): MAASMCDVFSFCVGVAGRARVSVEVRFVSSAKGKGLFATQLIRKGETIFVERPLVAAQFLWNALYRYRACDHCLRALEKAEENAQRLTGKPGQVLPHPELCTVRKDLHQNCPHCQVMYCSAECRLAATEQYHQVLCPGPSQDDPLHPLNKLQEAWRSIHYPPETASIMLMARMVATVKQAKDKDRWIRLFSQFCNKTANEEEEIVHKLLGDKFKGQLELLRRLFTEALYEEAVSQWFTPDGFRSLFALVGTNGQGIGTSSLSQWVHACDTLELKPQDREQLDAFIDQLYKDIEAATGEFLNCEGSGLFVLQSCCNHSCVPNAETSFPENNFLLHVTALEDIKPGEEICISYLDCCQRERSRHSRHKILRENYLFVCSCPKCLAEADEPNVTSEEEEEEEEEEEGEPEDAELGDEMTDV
Sequence of UniProt Q8IZ73 (Q8IZ73 whole entry, looked up): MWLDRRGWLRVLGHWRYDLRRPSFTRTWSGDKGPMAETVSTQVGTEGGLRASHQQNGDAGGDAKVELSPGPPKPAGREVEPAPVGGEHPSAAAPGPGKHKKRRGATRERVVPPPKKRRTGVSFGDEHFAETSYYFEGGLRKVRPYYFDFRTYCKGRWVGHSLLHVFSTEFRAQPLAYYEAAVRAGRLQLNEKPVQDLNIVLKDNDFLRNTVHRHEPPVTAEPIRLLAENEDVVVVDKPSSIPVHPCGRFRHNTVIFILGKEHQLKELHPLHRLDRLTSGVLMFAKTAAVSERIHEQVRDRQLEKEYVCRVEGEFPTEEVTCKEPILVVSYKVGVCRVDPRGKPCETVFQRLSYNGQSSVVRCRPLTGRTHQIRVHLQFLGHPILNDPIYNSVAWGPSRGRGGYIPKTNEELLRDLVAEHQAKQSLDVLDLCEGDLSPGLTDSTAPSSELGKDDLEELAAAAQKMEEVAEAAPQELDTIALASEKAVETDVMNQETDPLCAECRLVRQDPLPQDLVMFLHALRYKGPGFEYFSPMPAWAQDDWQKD
Sequence of UniProt Q9UBS8 (Q9UBS8 whole entry, looked up): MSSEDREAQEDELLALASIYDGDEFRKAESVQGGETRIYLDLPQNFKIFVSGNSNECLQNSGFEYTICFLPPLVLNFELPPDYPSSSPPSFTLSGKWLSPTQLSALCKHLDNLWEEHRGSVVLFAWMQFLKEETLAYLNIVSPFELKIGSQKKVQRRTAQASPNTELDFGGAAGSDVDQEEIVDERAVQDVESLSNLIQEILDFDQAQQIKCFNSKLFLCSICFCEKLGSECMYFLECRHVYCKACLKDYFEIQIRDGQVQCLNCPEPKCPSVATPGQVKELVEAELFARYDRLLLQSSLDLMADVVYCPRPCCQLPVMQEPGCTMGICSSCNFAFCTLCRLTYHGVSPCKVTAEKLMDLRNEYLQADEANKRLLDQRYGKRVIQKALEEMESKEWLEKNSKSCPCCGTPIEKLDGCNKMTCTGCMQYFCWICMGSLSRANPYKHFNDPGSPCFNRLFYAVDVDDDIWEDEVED
Sequence of UniProt Q9H4A4 (Q9H4A4 whole entry, looked up): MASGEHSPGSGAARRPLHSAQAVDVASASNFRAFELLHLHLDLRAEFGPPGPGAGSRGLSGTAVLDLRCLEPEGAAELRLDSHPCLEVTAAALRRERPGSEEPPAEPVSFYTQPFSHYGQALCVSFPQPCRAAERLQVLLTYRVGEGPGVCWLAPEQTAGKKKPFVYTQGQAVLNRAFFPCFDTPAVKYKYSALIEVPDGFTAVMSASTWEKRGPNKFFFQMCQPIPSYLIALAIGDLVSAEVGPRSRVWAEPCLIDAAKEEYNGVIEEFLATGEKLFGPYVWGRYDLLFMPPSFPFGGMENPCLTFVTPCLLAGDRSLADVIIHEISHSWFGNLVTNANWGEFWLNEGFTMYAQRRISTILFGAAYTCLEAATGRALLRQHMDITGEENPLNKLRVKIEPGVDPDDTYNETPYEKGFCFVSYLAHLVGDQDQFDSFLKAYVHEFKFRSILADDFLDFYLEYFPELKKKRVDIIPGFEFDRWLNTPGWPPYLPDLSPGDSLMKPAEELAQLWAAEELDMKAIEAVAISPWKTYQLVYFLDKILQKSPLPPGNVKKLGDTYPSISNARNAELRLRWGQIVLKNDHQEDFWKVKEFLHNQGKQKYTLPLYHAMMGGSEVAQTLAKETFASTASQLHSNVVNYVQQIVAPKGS
Sequence of UniProt Q8WWV3 (Q8WWV3 whole entry, looked up): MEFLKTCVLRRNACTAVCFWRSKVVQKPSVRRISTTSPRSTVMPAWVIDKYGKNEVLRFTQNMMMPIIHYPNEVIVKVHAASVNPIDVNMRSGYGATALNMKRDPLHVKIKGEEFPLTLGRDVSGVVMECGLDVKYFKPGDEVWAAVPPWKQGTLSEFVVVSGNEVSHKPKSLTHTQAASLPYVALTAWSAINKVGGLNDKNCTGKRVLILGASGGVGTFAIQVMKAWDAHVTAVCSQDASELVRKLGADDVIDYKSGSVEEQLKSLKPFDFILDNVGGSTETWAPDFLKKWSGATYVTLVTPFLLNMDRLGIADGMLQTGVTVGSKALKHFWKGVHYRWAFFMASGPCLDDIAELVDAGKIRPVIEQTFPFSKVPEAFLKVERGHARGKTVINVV

Take “SLK_Q9H2G2_1138_DLQLQCEANVR (UniProt Q9H2G2)”: the “probe-labelled cysteine peptide fold change” value was 0.0336 (10 µM) and 0.0461 (50 µM).

Consider “SLC9A3R1_O14745_206_IVEVNGVCMEGK (UniProt O14745)”, for which the “probe-labelled cysteine peptide fold change” value runs as follows: (10 µM) 0.165; (50 µM) -0.0744.

On to “RPAP1_Q9BWH6_185_GPSVGEVVPNVGPPEGAVTCETPTPR (UniProt Q9BWH6)”, for which the “probe-labelled cysteine peptide fold change” value is, setting by setting: (10 µM) 0.902; (50 µM) 1.33.

Regarding “RNH1_P13489_323+330_SCSFTAACCSHFSSVLAQNR (UniProt P13489)”, the “probe-labelled cysteine peptide fold change” value (10 µM) was -0.0759 and the “probe-labelled cysteine peptide fold change” value (50 µM) was -0.562.

Regarding “SAP30BP_Q9UHR5_127_CSNHLQDK (UniProt Q9UHR5)”, the “probe-labelled cysteine peptide fold change” value by setting is: (10 µM) -0.0884; (50 µM) -0.31.

Take “SMCHD1_A6NHR9_444_YHPFLYDRETYPDDPCFPSK (UniProt A6NHR9)”: the “probe-labelled cysteine peptide fold change” value (10 µM) was -0.159 and the “probe-labelled cysteine peptide fold change” value (50 µM) was -0.206.

In the case of “SLC22A15_Q8IZD6_438_NVGLGTCSMFSR (UniProt Q8IZD6)”, the “probe-labelled cysteine peptide fold change” value (10 µM) is 0.0942 and the “probe-labelled cysteine peptide fold change” value (50 µM) was -0.0742.

Regarding “SAE1_Q9UBE0_295_YCFSEMAPVCAVVGGILAQEIVK (UniProt Q9UBE0)”, the “probe-labelled cysteine peptide fold change” value is -0.252 (10 µM) and 0.0287 (50 µM).

In the case of “RNH1_P13489_199_DSPCQLEALKLESCGVTSDNCR (UniProt P13489)”, the “probe-labelled cysteine peptide fold change” value was -0.339 (10 µM) and -1.17 (50 µM).

For “RPS6_P62753_83_GHSCYRPR (UniProt P62753)”, the “probe-labelled cysteine peptide fold change” value runs as follows: (10 µM) -0.077; (50 µM) 0.137.

Consider “RNPEP_Q9H4A4_69_CLEPEGAAELR (UniProt Q9H4A4)”, for which the “probe-labelled cysteine peptide fold change” value stood at 0.063 (10 µM) and 0.0983 (50 µM).

As for “SEC63_Q9UGP8_295_NEPPLTCPYSLK (UniProt Q9UGP8)”, the “probe-labelled cysteine peptide fold change” value runs as follows: (10 µM) -0.343; (50 µM) -1.34.

Take “SCCPDH_Q8NBX0_238_WPISYCR (UniProt Q8NBX0)”: the “probe-labelled cysteine peptide fold change” value is -0.242 (10 µM) and -1.65 (50 µM).

As to “SAMM50_Q9Y512_403_THFFLNAGNLCNLNYGEGPK (UniProt Q9Y512)”, the “probe-labelled cysteine peptide fold change” value by setting is: (10 µM) 0.022; (50 µM) 0.169.

As for “RTN4IP1_Q8WWV3_130_DVSGVVMECGLDVK (UniProt Q8WWV3)”, the “probe-labelled cysteine peptide fold change” value runs as follows: (10 µM) 0.0949; (50 µM) 0.461.

Take “SIN3B_O75182_1138_TLCETVHVHGLPVTR (UniProt O75182)”: the “probe-labelled cysteine peptide fold change” value is -0.165 (10 µM) and 0.0678 (50 µM).

With “RPS6KA1_Q15418_432_ETIGVGSYSECKR (UniProt Q15418)”, the “probe-labelled cysteine peptide fold change” value (10 µM) is -1.06 and the “probe-labelled cysteine peptide fold change” value (50 µM) is -2.91.

Turning to “RNF20_Q5VTR2_960_CNAAFGANDFHR (UniProt Q5VTR2)”, the “probe-labelled cysteine peptide fold change” value by setting is: (10 µM) 0.279; (50 µM) 0.358.

Turning to “SEC63_Q9UGP8_671_EQTLISMPYHVCTLK (UniProt Q9UGP8)”, the “probe-labelled cysteine peptide fold change” value came to 0.235 (10 µM) and 0.336 (50 µM).

As for “SDCCAG8_Q86SQ7_236_CEIEESQLK (UniProt Q86SQ7)”, the “probe-labelled cysteine peptide fold change” value was 0.069 (10 µM) and -0.322 (50 µM).

In the case of “RNF214_Q8ND24_675_LVQPSELHPMACTHVLHK (UniProt Q8ND24)”, the “probe-labelled cysteine peptide fold change” value reads like this: (10 µM) 0.0646; (50 µM) 0.0132.

Turning to “RPUSD2_Q8IZ73_246_LLAENEDVVVVDKPSSIPVHPCGR (UniProt Q8IZ73)”, the “probe-labelled cysteine peptide fold change” value is -0.561 (10 µM) and -1.57 (50 µM).

Regarding “RPL7A_P62424_182_MGVPYCIIK (UniProt P62424)”, the “probe-labelled cysteine peptide fold change” value was 0.17 (10 µM) and -0.0867 (50 µM).

Turning to “SLPI_P03973_51+57_YKKPECQSDWQCPGK (UniProt P03973)”, the “probe-labelled cysteine peptide fold change” value reads like this: (10 µM) -0.847; (50 µM) -1.07.

For the target “SMURF2_Q9HAU4_706_LFTIHQIDACTNNLPK (UniProt Q9HAU4)”, the “probe-labelled cysteine peptide fold change” value was -0.159 (10 µM) and -0.59 (50 µM).

As for “RNF14_Q9UBS8_350_LTYHGVSPCK (UniProt Q9UBS8)”, the “probe-labelled cysteine peptide fold change” value is -0.0421 (10 µM) and -0.206 (50 µM).

With “SFSWAP_Q12872_307_CNRLEELMK (UniProt Q12872)”, the “probe-labelled cysteine peptide fold change” value (10 µM) is -0.382 and the “probe-labelled cysteine peptide fold change” value (50 µM) is -1.12.

As for “RNF31_Q96EP0_473_LSAPLPSSCGDPEK (UniProt Q96EP0)”, the “probe-labelled cysteine peptide fold change” value runs as follows: (10 µM) -0.208; (50 µM) 0.0977.

Turning to “SEPT5_Q99719_278_LYPWGIVEVENQAHCDFVK (UniProt Q99719)”, the “probe-labelled cysteine peptide fold change” value reads like this: (10 µM) 0.194; (50 µM) 0.135.

For “SAFB2_Q14151_672_ERLQLECQR (UniProt Q14151)”, the “probe-labelled cysteine peptide fold change” value reads like this: (10 µM) -0.167; (50 µM) -0.742.

Take “RPL11_P62913_21+25_KLCLNICVGESGDR (UniProt P62913)”: the “probe-labelled cysteine peptide fold change” value runs as follows: (10 µM) -0.0801; (50 µM) -0.334.

Take “SATB1_Q01826_173_IQLHSCPK (UniProt Q01826)”: the “probe-labelled cysteine peptide fold change” value reads like this: (10 µM) -0.0552; (50 µM) -0.188.

As to “SMC3_Q9UQE7_1134_CDPAPFYLFDEIDQALDAQHR (UniProt Q9UQE7)”, the “probe-labelled cysteine peptide fold change” value by setting is: (10 µM) 0.416; (50 µM) 0.52.

For the target “RPS6KA3_P51812_436_EDIGVGSYSVCK<|>RPS6KA2_Q15349_429_EDIGVGSYSVCK (UniProt Q15349+P51812)”, the “probe-labelled cysteine peptide fold change” value (10 µM) is -0.569 and the “probe-labelled cysteine peptide fold change” value (50 µM) is -1.64.

As to “SMYD5_Q6GMV2_136_LAATEQYHQVLCPGPSQDDPLHPLNK (UniProt Q6GMV2)”, the “probe-labelled cysteine peptide fold change” value is, setting by setting: (10 µM) -0.0142; (50 µM) -0.404.

Consider “SEC63_Q9UGP8_295_KNEPPLTCPYSLK (UniProt Q9UGP8)”, for which the “probe-labelled cysteine peptide fold change” value is, setting by setting: (10 µM) -0.404; (50 µM) -1.57.

For “SCAF11_Q99590_506_KLENTGIEANVLCLESEISENILEK (UniProt Q99590)”, the “probe-labelled cysteine peptide fold change” value reads like this: (10 µM) -0.478; (50 µM) 0.011.

As for “SATB1_Q01826_91_GTMLPVFCVVEHYENAIEYDCKEEHAEFVLVR (UniProt Q01826)”, the “probe-labelled cysteine peptide fold change” value by setting is: (10 µM) -0.0836; (50 µM) -0.32.

The values above are taken from the supplement of paper PMC12067093, “Discovery and optimisation of a covalent ligand for TRIM25 and its application to targeted protein ubiquitination” (Chemical Science, 2025).
